PubChem BioAssay AID1347417 (National Center for Advancing Translational Sciences (NCATS), 2020)
Among all 120,000 compounds or so, about 5,300 (4.4%) were called active. Entries that show only a call come without a potency. Roughly 22% stayed inconclusive and do not appear here. This is one part of a sample in which actives are shown more often than they occur. Values without a mark were called inactive. Calls come from the whole dose curve; as a rule, active = well fitted inhibition curve with a large enough effect; inconclusive = small, poorly fitted or top-dose-only effect; inactive = no such curve, though single readings can be large or run the other way.

test: qHTS Primary assay for Inhibitors of Plasmodium falciparum Dd2 growth in vitro; note: nearly all actives have a fitted effect of over 65% in size; settings: P. falciparum Dd2 growth, SYBR Green, 72 h; series mostly up to 28.9 µM
Description: Malaria, a parasitic disease spread to humans through the bite of a Plasmodium infected Anopheles mosquito, continues to be a global health burden affecting millions of people, with an estimated 228 million cases and 405,000 deaths in 2018. Concerns about safety and limitations of current antimalarial treatments strongly emphasize the need to develop new therapeutic options. The scarce number of chemotypes and validated drug targets with efficacy against the liver stage, have hindered development of new antimalarials. To address this, a chemoprophylactic drug discovery effort was conducted through a combined phenotypic high-throughput asexual blood stage and liver stage screen, providing a robust foundation to identify liver-stage active lead chemotypes. Compounds were initially screened against Plasmodium falciparum Dd2 strain parasites using a in vitro SYBRGreen-1 based 72 hr proliferation assay to identify novel chemotypes to advance to liver stage assays. NIH/NCATS Early Translation Branch Assay Submitter (PI): Anton Simeonov Ph.D.
Malaria-vivax Assay Protocol: PROTOCOL TABLE (as described by Inglese et al., 2007) SEQUENCE No. (e.g., 1, 2, 3, etc.); […] (e.g., Cells, Incubation, Reagent, etc.); VALUE; DESCRIPTION SEQUENCE, Parameter, Description 1; Reagent; 3 uL complete malaria growth medium, 1536 TC treated Black clear bottom plate 2; Controls; 23 nL positive control artesunate (300 nM final) to column 1; Neutral control DMSO to columns 2-4 3; Compound; 23 nL of compounds in dose response concentration (29 uM to 0.5 nM final) 4; Reagent; 5 uL malaria infected red blood cells (2.5% hematocrit final, 0.3% parasitemia 5; Time; 72 hours at 37C (5% O2, 5% CO2, 90% N2; 95% Rh) 6; Reagent; 2 uL lysis buffer/SYBRGreen-1, 25 sec shake immediately following dispense 7; Time; ~16 hours at 37C (5% O2, 5% CO2, 90% N2; 95% Rh) 8; Detector; EnVision (PerkinElmer) bottom read at 485/14nm excitation and 535/25 nm emission NOTES (numbers refer to sequence above): 1; Complete Malaria Growth Media: 1X RPMI-1640 w/L-glutamine, 5.5g/L Albumax II, 367 uM Hypoxanthine, 25 mM HEPES, 0.25% Sodium Bicarbonate, 35 uM Gentamicin sulfate 2; Controls were added using the Kalypsis Pintool (Wako USA) equipped with 1536 pinhead 3; Compounds were added in a 7-point, titration with a high final concentration of 29 uM by Pintool from seven inter-plate titrations of library plates and two DMSO control plates at the beginning and end (see Yasgar et al., 2008). 4; Red blood cells infected with Plasmodium falciparum Dd2 parasites were used. 6; Lysis buffer: 20 mM Tris-HCl, 10 mM EDTA, 0.16% Saponin, 1.6% Triton-X, 10X SYBR Green. REFERENCE: Inglese J, Shamu CE, Guy RK. 2007. Reporting data from high-throughput screening of small-molecule libraries. Nat Chem Biol. doi:10.1038/nchembio0807-438 Yasgar A, Shinn P, Jadhav A, Auld D, Michael S, Zheng W, Austin CP, Inglese J, Simeonov A. 2008. Compound Management for Quantitative High-Throughput Screening. J Lab Autom 13:79-89. doi:10.1016/j.jala.2007.12.004
Potency is the fitted concentration of half-maximal effect.

Structure (SMILES)	Potency	activity, negative = inhibition
COCc1nncn1C1CCN(C(=O)c2ccccc2OC(F)(F)F)CC1	10 µM (active)	–
CCCN(CC1CCOC1)S(=O)(=O)c1ccc2c(c1)CCCC2 (configuration not stated)	–	7.48% [at 5.79 µM]
Cc1ccccc1CN1CCc2ncc(C(=O)NCCOc3ccccc3)n2CC1	inactive	–
CCOC(=O)c1c(NC(=O)c2ccc(S(=O)(=O)N(CC)CC)cc2)sc2c1CCCCC2	inactive	–
COc1ccccc1Nc1cc(C(=O)NCCCN(C)C2CCCCC2)c2ccccc2n1	10 µM (active)	–
CCOC(=O)c1c(C)[nH]c(CCC(=O)NCCCN2CCN(c3cc(C)ccc3C)CC2)c1C	10 µM (active)	–
COc1cccc(CN2CCc3nc(SCC(=O)Nc4ccccc4)[nH]c(=O)c3C2)c1	inactive	–
CCn1c(C2CCCN(C(=O)NCC(C)C)C2)nn(C)c1=O (configuration not stated)	inactive	–
CN1c2cc(C(=O)N3CCC(C(N)=O)CC3)ccc2C(=O)N2CCCCC21 (configuration not stated)	inactive	–
O=C(NCCc1noc(C2CC2)n1)c1ccc2c(c1)OCO2	inactive	–
Cc1ccc(C(=O)N2CC[C@H](CO)[C@H](NC(=O)C3CC3)C2)cn1	inactive	–
CC(=O)N1CCN(c2ccc3nnc(-c4ccc(C)cn4)n3n2)CC1	inactive	–
O=C(Nc1ccc2ncnc(N3CCCCC3)c2c1)c1cccc(Cl)c1	inactive	–
COc1cccc(CC(=O)N2CCN(c3cc(-c4cccs4)[nH]n3)CC2)c1	inactive	–
COc1ccccc1/C=C/c1nc(C#N)c(NC(C)c2ccccc2)o1 (configuration not stated)	4.47 µM (active)	–
Cn1cc(CNC(=O)C[C@@H]2C[C@H]3O[C@H](CNC4CCCC4)[C@@H](O)[C@H]3O2)cn1	inactive	–
CCCCN(C)CCNC(=O)C1CCCN(S(=O)(=O)c2cccc3nsnc23)C1 (configuration not stated)	5.01 µM (active)	–
COc1ccc(C(=O)N2[C@@H]3CC[C@H]2CC(NC(=O)c2ccncc2)C3)cc1OC (some centres not stated)	inactive	–
C=CCNC(=O)N1CCC(C2CCN(Cc3cccc(F)c3F)CC2)C1 (configuration not stated)	inactive	–
O=C(N[C@H]1CCOC[C@H]1C1CCOCC1)c1cccc2nccnc12	inactive	–
Cc1nc(N2CCOCC2)c2c(C(=O)NCc3cccc(Cl)c3)c(C)oc2n1	inactive	–
CC(C)CCN(C(=O)Nc1ccc(Cl)c(Cl)c1)C(C)c1cccs1 (configuration not stated)	10 µM (active)	–
CN(CCCn1cccn1)C(=O)C1CCN(C(=O)C2CCCC2)CC1	inactive	–
Cc1ccc(-c2nc(N3CCOCC3)cc3c2CN(Cc2cnn(C)c2)C3=O)cn1	inactive	–
CCCCS(=O)(=O)c1oc(-c2cccs2)nc1S(=O)(=O)c1ccccc1	10 µM (active)	–

Structure (SMILES)	Potency	activity, negative = inhibition
CCOc1ccccc1N(CC)C(=O)Nc1cn(C)c(=O)c2ccccc12	inactive	–
CN1c2cc(C(=O)Nc3ccc(Cl)cc3)ccc2C(=O)N2CCCCCC21 (configuration not stated)	inactive	–
O=C(c1ccc(Cl)cc1)N1CCn2c(nn(-c3ccncc3)c2=O)C1	inactive	–
Cc1noc([C@@H]2CN(S(=O)(=O)c3ccc4c(c3)CCC4)C[C@H]2C(N)=O)n1	inactive	–
CN1C(=O)[C@@H]2C[C@@H](O)CN2C2(CN(Cc3cnc4ccccc4c3)C2)C1=O	inactive	–
COc1cc2c(cc1Oc1cccc(N(C)C)c1)NC(=O)C21CCN(c2cnccn2)CC1	0.891 µM (active)	–
CC(C)(O)CCc1ccc(C(=O)N2CCOc3ccc(Cl)cc3C2)cc1	inactive	–
CCC(C)N1CCN(C(=O)CCc2ccc3c(c2)CN(C(=O)C2CC2)CCO3)CC1 (configuration not stated)	inactive	–
Cn1c(C(=O)Nc2cccc(C(F)(F)F)c2)cc2c(=O)n3ccccc3nc21	inactive	–
CN1CCCN(C(=O)c2ccccc2OC(F)(F)F)c2ccccc21	inactive	–
Cc1cccc(CN2CCCN(Cc3ccncc3)C(c3ccccc3)CC(=O)NCC2)c1 (configuration not stated)	1.26 µM (active)	–
CN1Cc2c(cc(N3CCOCC3)nc2-c2cccc(F)c2)C1=O	inactive	–
COCc1cc(C[C@@H]2CC[C@H](O)[C@@H](CN(C)C)O2)no1	inactive	–
CCc1nc(-c2cc(S(=O)(=O)N3CCN(c4ccc(OC)cc4)CC3)ccc2OC)no1	inactive	–
O=C(c1ccsc1)N1CCCn2cc(-c3ccc4c(c3)OCO4)nc21	inactive	–
O=C(CN1C(=O)COc2ccc(S(=O)(=O)N3CCOCC3)cc21)N1CCN(c2cccc(Cl)c2)CC1	inactive	–
CCc1cc(NCCS(=O)(=O)CC)n2nccc2n1	inactive	–
COc1ccc(-c2cc(N3CCC(NC(=O)c4ccc5c(c4)OCO5)CC3)n[nH]2)cc1	inactive	–
O=C(NC1CCNC1)C1CCN(c2nc(-c3ccccc3)nc3c2CCC3)CC1 (configuration not stated)	7.08 µM (active)	–
O=C(Cc1ccccc1)N1[C@H]2CC[C@@H]1c1cnc(-c3ccc(F)cc3)nc1C2	inactive	–
Cc1nn(CCC#N)c(C)c1[C@@H]1C=C[C@@H](NS(=O)(=O)c2ccccc2)C1	inactive	–
CCn1c(CN2CCC(C)CC2)nc2cc(NC(=O)c3ccccc3[N+](=O)[O-])ccc21	11.2 µM (active)	–
O=C(CCc1cccnc1)N1CCc2c(n(CCOc3ccccc3)n(-c3ccccc3)c2=O)C1	inactive	–
O=C(NC1CC(=O)N(CCc2cccc(Cl)c2)C1)c1ccsc1 (configuration not stated)	inactive	–
O=C(NC1CCCN(c2cc(-c3ccc(Cl)cc3)[nH]n2)C1)c1ccccc1F (configuration not stated)	inactive	–

Structure (SMILES)	Potency	activity, negative = inhibition
CC(C)C[C@@H]1N[C@H](C(=O)NC(C)C)Cc2c[nH]c3cccc1c23	inactive	–
CCn1c(=O)c2cc(C(=O)NCCc3ccc(Cl)cc3)sc2c2ccccc21	inactive	–
Cc1nc(N(C)C)ncc1C(=O)N[C@@H]1CCOC[C@H]1Oc1ccccn1	inactive	–
CCOC(=O)c1c(NC(=O)Cc2coc3ccc(CC)cc23)sc2c1CCC2	inactive	–
COCCNC(=O)[C@@H]1C[C@@H](O)CN1C1CCN(C(=O)CCc2ccccc2)CC1	inactive	–
CC(C)(C)c1csc(NC(=O)C[C@H]2NC(=O)c3ccccc3NC2=O)n1	inactive	–
CN(CCc1noc(C2CN(C(=O)c3cc(F)ccc3F)C2)n1)C(=O)C1CC1	inactive	–
COc1ccc(-n2nc(C)c([C@@H]3C=C[C@@H](NC(=O)Nc4ccccc4)C3)c2C)cc1	10 µM (active)	–
CCOc1ccc2c(n1)CCN(C(=O)Nc1ccc(OC)cc1C)C2	inactive	–
Cc1noc(C)c1[S+](=O)([O-])N1CCCCC12Cc1ccccc1NC2=O (configuration not stated)	inactive	–
COc1cccc(-c2nc(CS(=O)(=O)CC(=O)N3CCN(c4cc(C)ccc4C)CC3)c(C)o2)c1	inactive	–
CCOC(=O)C1CCN(c2nc3c(S(=O)(=O)c4ccc(CC)cc4)nnn3c3ccc(Cl)cc23)CC1	inactive	–
COc1ccc(-c2nc(CN3CCOC(CN)C3)c(C)o2)c2ccccc12 (configuration not stated)	12.6 µM (active)	–
COc1ccc(C(C(=O)O)N2CCCN(c3ccc(F)cc3)CC2)cc1F (configuration not stated)	inactive	–
Cc1cc(N2CCCC(Cn3cc(Cc4ccccc4)nn3)C2)nc(N)n1 (configuration not stated)	12.6 µM (active)	–
O=C(NC[C@H]1C[C@@H]2CCN1C[C@@H]2CN1CCN(c2ncccn2)CC1)c1ccc(C(F)(F)F)cc1	inactive	–
CN1c2cc(C(=O)NCc3ccccc3Br)ccc2C(=O)N2CCCCC21 (configuration not stated)	7.08 µM (active)	–
N#Cc1ccc(S(=O)(=O)NC2CCc3nn(CC4CC4)c(=O)n3CC2)cc1 (configuration not stated)	inactive	–
CCOC(=O)N1CCc2c(sc3c2C(=O)NC(c2ccccc2F)N3)C1 (configuration not stated)	inactive	–
CN(Cc1ccc(-c2ccccc2)cc1)C(=O)c1ccccc1F	inactive	–
CCC(C)NC(=O)Cc1csc2nc(C)c(-c3cc(C)n(-c4ccc(C(C)C)cc4)n3)c(=O)n12 (configuration not stated)	inactive	–
Cc1ccc(-c2cc(N3CCCN(C(=O)COc4ccccc4)CC3)n[nH]2)cc1C	inactive	–
COc1ccc(/C=C/c2nc(C#N)c(NCc3ccc(F)cc3)o2)cc1OC	inactive	–
Cc1ccc(CN2COc3cc(C)c4c(oc(=O)c5ccccc54)c3C2)cc1	1.12 µM (active)	–
Cc1ccc(NC(=O)N2CC3CC(C2)[C@H]2CCCC(=O)N2C3)cc1F (some centres not stated)	inactive	–

Structure (SMILES)	Potency	activity, negative = inhibition
COc1ccc(O[C@H]2COCCN(S(=O)(=O)c3c(C)noc3C)C2)cc1	inactive	–
CCOC(=O)c1c(C)[nH]c(CCC(=O)Nc2ccc(OC)c(OC)c2)c1C	inactive	–
O=C(NCc1ccccc1)[C@@H]1C[C@@H](c2ccc(F)cc2)N([S+](=O)([O-])c2cccnc2)C1	inactive	–
CCC(=O)Nc1ccc2nnc(-c3ccc(C(=O)Nc4ccc(OC)cc4)cc3)n2c1	0.708 µM (active)	–
COc1cc2c(cc1Oc1cccc(N(C)C)c1)NC(=O)C21CCN(Cc2ccccn2)CC1	inactive	–
COc1ccc(C2Cn3nnc(-c4nc(-c5ccc(OC(C)C)cc5)no4)c3CO2)cc1 (configuration not stated)	inactive	–
COc1cc2c(cc1OC)C(CNC(=O)c1cccc(Cl)c1)N(C(=O)Nc1ccccc1)CC2 (configuration not stated)	inactive	–
Cc1cc(Nc2cccc(C(F)(F)F)c2)nc2ccc(NC(=O)c3ccc(=O)[nH]c3)cc12	3.98 µM (active)	–
O=C(c1ccccn1)N1C[C@@H]2OCC(=O)N(CC3CC3)[C@@H]2C1	inactive	–
Cn1c(=O)c(=O)n(C)c2cc(NC(=O)c3ccccc3Br)ccc21	inactive	–
COc1cccc(OCc2nnc(C(=O)N3CCC[C@@H]3c3cccc(F)c3)n2-c2ccccc2)c1	inactive	–
O=C(O)c1ccnc(-c2ccnc(NCCN3CCCCC3CO)n2)c1 (configuration not stated)	inactive	–
Clc1ccc(-c2nnc3n2CCN(Cc2cccc4ccccc24)C3)cc1	inactive	–
CCn1ncc(N2CCCC(CC(=O)NCc3ccc(OC)cc3)C2)cc1=O (configuration not stated)	inactive	–
CNC(=O)[C@@H]1CN(Cc2cccc(OC)c2)C[C@H]1CO	inactive	–
CN1CC2(CCN(C(=O)c3cccn3C)CC2)CC1C(=O)N1CCOCC1 (configuration not stated)	inactive	–
COCc1nc(C2CCCN(C(=O)c3ccccn3)C2)no1 (configuration not stated)	inactive	–
CC(C)C(=O)N1CCOc2ccc(CN3CCc4ccccc4C3)cc2C1	inactive	–
Oc1ccccc1CN1CCOC[C@H]1c1ncc(-c2ccc(C(F)(F)F)cc2)[nH]1	1.26 µM (active)	–
Cc1noc(C)c1C(=O)N1CCCC(CCc2ccc(F)cc2F)C1 (configuration not stated)	inactive	–
CCOC(=O)c1c(NC(=O)c2ccc(S(=O)(=O)N3CCCC(C)C3)cc2)sc2c1CCN(C(C)C)C2 (configuration not stated)	7.94 µM (active)	–
Cc1cccc(C)c1-c1nc(C(=O)NCc2ccc(F)cc2)n2ccccc12	inactive	–
